The values that follow come from PubChem BioAssay (NCI).

Common to all, as to test: NCI-60 one-dose screen, 48 h (100 = growth as untreated, 0 = no growth, -100 = all killed)
Common to all, as to conditions: 10 µM unless noted

The test system of assay [1] is HCT-15 colon.
In assay [2] the test system is HT29 colon.
Assay [3] concerns SNB-75 CNS.
In assay [4] the test system is SNB-19 CNS.
Assay [5] deals with U251 CNS.
Assay [6] deals with SK-MEL-5 melanoma.
The test system of assay [7] is UACC-62 melanoma.
Assay [8] relates to LOX IMVI melanoma.
The test system of assay [9] is SK-MEL-28 melanoma.
The test system of assay [10] is SK-MEL-2 melanoma.
The test system of assay [11] is EKVX NSCLC.
The test system of assay [12] is SN12C renal.
Assay [13] has as its system UO-31 renal.
Assay [14] concerns TK-10 renal.
Assay [15] concerns ACHN renal.
Assay [16] has as its system CAKI-1 renal.
For assay [17], the system named is CCRF-CEM leukemia.
Assay [18] has as its system MOLT-4 leukemia.
Assay [19] has as its system A498 renal.
Assay [20] concerns PC-3 prostate.

The panel holds about 83,000 compounds, 20% with a hit somewhere; the sample as a whole holds those more often.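 Cell lines were cultured in 96-well plates, exposed to a single compound concentration, and assessed for percent growth 48 hours later.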 Unmarked numbers belong to inactive results. The source made the active and inactive calls. How the source made its calls: active means growth percent below 10; inactive means the rest.

For the molecule `O=C1[C@@H]2Cc3c([nH]c4ccccc34)[C@@H](c3ccc(Cl)cc3)N2C(=O)CN1C1CCN(Cc2ccccc2)CC1`, the growth in [1] was 34.1%; in assay [2], -28.4% (active); in assay [3] it was 29%; in assay [4], 50.5%; in [5], 34.7%; in assay [6] it was 54.2%. For the same molecule, the growth in assay [7] is 62.3%; in assay [8], -15% (active); in [9], 88.1%; in assay [10], 92.7%; in [11], 54.6%; in assay [12] it was 55%. Also, the growth in assay [13] is 30.5%; in assay [14], 78.9%; in [15], 51.4%; in [16], 26.2%; in assay [17], 20.1%; in assay [18], 13.5%.

Consider `CCCN1C=C/C(=C\C(=O)n2ccc3ccccc32)c2ccccc21`, for which the growth in assay [1] is 80.3%; in assay [2] it was 74.7%; in assay [3] it was 90.8%; in assay [4], 94.5%; in [5] it was 90.3%; in [6] it was 82.1%. Moreover, the growth in assay [7] is 68.9%; in [8] it was 78.7%; in assay [9], 90.6%; in [10], 105%; in [11] it was 56.5%; in [12], 84.1%. Moreover, the growth was 53% in [13]; 105% in [14]; 82.8% in assay [15]; 60.1% in assay [16]; 73.3% in assay [17]; 76.5% in [18].

For `COc1cc2cc(Oc3ccc(NC(=O)c4cc(C(F)(F)F)cc(C(F)(F)F)c4)cc3)c(C)nc2cc1OCCN1CCOCC1`, the growth in assay [1] was 47.1%; in [2] it was 63.8%; in [3] it was 47.7%; in [4] it was 87.6%; in assay [5], 55%; in assay [6], 14.6%. Moreover, the growth was 59.3% in [7]; 69.6% in assay [8]; 70.8% in assay [9]; 101% in assay [10]; 57.7% in assay [11]; 83% in assay [12]. The growth is 55.8% in [13]; 105% in [14]; 77.3% in assay [15]; 52.8% in assay [16]; 55% in assay [19]; 45% in assay [17]. In addition, in [18], the growth is 66.1%.

With `COc1ccc2c(c1)c(-c1nn3cc(-c4ccncc4)nc3s1)cn2C`, the growth in assay [1] is 60.7%; in assay [2], 79.2%; in assay [3] it was 29.6%; in [4] it was 86.1%; in assay [5] it was 83%; in assay [20], 71.2%. In addition, the growth in assay [6] is 86.3%; in assay [7] it was 68.7%; in assay [9] it was 114%; in assay [10], 104%; in [11], 77.6%; in [12], 84.3%. Besides, the growth in assay [13] was 53.3%; in assay [14], 130%; in assay [15], 71.4%; in [16], 50.6%; in assay [17], 43.9%; in assay [18], 47.2%.

`O=C1[C@H]2Cc3c([nH]c4ccccc34)[C@H](c3ccc(Cl)cc3)N2C(=O)CN1C1CCN(CC2CCCCC2)CC1`: the growth in assay [1] is 28.6%; in [2], -21.9% (active); in assay [3], 41.4%; in [4], 76%; in assay [5] it was 49.2%; in assay [6], 37.8%. For the same molecule, the growth was 93.4% in assay [7]; -79.5% (active) in [8]; 83.2% in assay [9]; 98.2% in assay [10]; 81.5% in assay [11]; 69.7% in assay [12]. Besides, the growth was 39.1% in assay [13]; 112% in assay [14]; 74.8% in [15]; 37.9% in assay [16]; 80.4% in assay [19]; 39.3% in assay [17]. The growth in assay [18] is 35.1%.

For the molecule `Cc1cc2nc3c4cc(C#N)ccc4n(CCN(C)C)c3nc2cc1C`, the growth in assay [1] is 2.02% (active); in assay [2], -44.3% (active); in assay [3], -8.73% (active); in assay [4], 5.67% (active); in assay [5] it was 2.73% (active); in assay [20], 4.69% (active). The growth was -89.5% (active) in assay [6]; -60.6% (active) in [7]; -50.1% (active) in assay [9]; -86.7% (active) in assay [10]; -7.83% (active) in [11]; 2.81% (active) in assay [12]. For the same molecule, the growth was -27.9% (active) in assay [13]; -2.16% (active) in assay [14]; -13.7% (active) in assay [15]; -27.3% (active) in assay [16]; -44% (active) in assay [19]; 3.32% (active) in [17]. Also, the growth in assay [18] is 3.23% (active).

On to `CN1CCN(c2ccc(Nc3nc(NCCNC(=O)c4ccc(F)cc4)c4sccc4n3)cc2)CC1`, for which the growth in assay [1] was 28.2%; in [2], 32%; in assay [3], 91.5%; in [4], 91.8%; in assay [5], 37%; in [6], 25.2%. Also, the growth in assay [7] is 33.8%; in assay [8] it was 8.7% (active); in assay [9] it was -8.89% (active); in [10], 104%; in assay [11], 92.7%; in assay [12], 84.2%. The growth is 65.5% in assay [13]; 128% in [14]; 67.8% in [15]; 57.9% in assay [16]; 125% in assay [19]; 38.2% in assay [17]. The growth in assay [18] is 23.4%.

With `COc1ccc(/C=N/NC(=O)CSc2nc(-c3cnccn3)cc(-c3cccs3)c2C#N)cc1`, the growth in [1] was 87.3%; in assay [2], 8.86% (active); in [3], 77.3%; in assay [4], 57.8%; in [5], 68.1%; in assay [6], 72.5%. Further, the growth is 59.4% in assay [7]; 45.7% in assay [8]; 77% in assay [9]; 89% in [10]; 78.2% in assay [11]; 64% in [12]. Further, the growth in assay [13] is 101%; in [14], 98.7%; in [15], 74%; in assay [16], 48.3%; in [19], 79%; in assay [17], 86.1%. The growth in assay [18] was 73.8%.
